Sampled rows, rich in hits. Any-hit rate of the full collection: about 6.8%.
C diff growth: C. difficile growth inhibition; hit rate 0.25% among 86,000; Clostridium difficile clinical isolate growth, OD600, 24 h; hits give low values; AID 1259249; growth activity, negative = inhibition, % at 16 µg/mL (by protocol);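 active = mean growth activity at or below -80% and every replicate also at or below -80%; inconclusive = mean at or below -80% but some replicate above -80%; inactive = mean growth activity above -80%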;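 also: 0% = DMSO wells and -100% = levofloxacin 16 µg/mL wells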
Pf Dd2 inh: inhibitors of Plasmodium falciparum Dd2 growth; P. falciparum Dd2 growth, SYBR Green, 72 h; hits give low values; activity change, % at 10 µM; hit rate 2.3% among 94,000; in the data active = activity change below about -80%; inconclusive = no clear call, values can overlap the other calls
T cruzi growth-1: inhibitors of T. cruzi proliferation. T. cruzi beta-gal in NIH3T3, GalScreen luminescence, 90 h. inhibition, % at 8.34 µM. hit rate 5.9% among 77,000. AID 624255;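 active = mean inhibition above about 93%, with at least 55% of replicates each passing it, limit read from the data, passing the limit was not always enough; inconclusive = only one of those two conditions holds; inactive = neither condition holds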
T cruzi growth-2: Trypanosoma cruzi proliferation inhibition | inhibition, % at 8.35 µM | T. cruzi beta-gal in NIH3T3, GalScreen luminescence, 90 h | AID 651739 | shares compounds with T cruzi growth-1 | hit rate 72% among 5,600;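 active = mean replicate inhibition above about 95% and at least 55% of replicates individually reaching it, limit read from the data; inconclusive = only one of the two criteria is met; inactive = neither criterion is met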
T cruzi growth-3: inhibitors of T. cruzi proliferation; hit rate 21% among 5,600; AID 651740; shares compounds with T cruzi growth-1; T. cruzi beta-gal in NIH3T3, GalScreen luminescence, 90 h; inhibition, % at 2.09 µM;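 active = mean inhibition above about 95%, with at least 55% of replicates also reaching it, limit read from the data; inconclusive = meets just one of the two conditions; inactive = meets neither condition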;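 also: plate controls were neutral control median for no effect and positive control median for full effect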
NIH3T3 tox: kills mouse NIH/3T3 fibroblasts | shares compounds with T cruzi growth-1 | NIH/3T3 viability, CellTiter-Glo ATP luminescence, 90 h | cytotoxicity (signal decrease), % at 8.35 µM | hit rate 14% among 5,600 | AID 651742;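 active = mean signal decrease across replicates above about 35% based on untreated-well scatter, with enough replicates individually passing, limit read from the data; inconclusive = no rule stated though some were filed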;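 also: 0% = median of neutral control wells and 100% = median of positive control wells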
NIH3T3 tox 2: cytotoxicity in mouse NIH/3T3 fibroblasts. AID 651744. shares compounds with T cruzi growth-1. hit rate 56% among 5,600. NIH/3T3 viability, CellTiter-Glo ATP luminescence, 90 h. inhibition, % at 24.9 µM;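 active = mean loss of cell viability signal at or above a set limit, and enough replicates individually reaching it; inconclusive = meets only the mean limit or only the replicate share; inactive = meets neither condition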;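 also: 0% = median of neutral control wells and 100% = median of positive control wells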
* = called active by the depositor; ? = inconclusive; . = no result shown.

SMILES	C diff growth	Pf Dd2 inh	T cruzi growth-1	T cruzi growth-2	T cruzi growth-3	NIH3T3 tox	NIH3T3 tox 2
COc1ccc(S(=O)(=O)Nc2ccc3c(c2)C(=O)N([C@H](C)CO)C[C@H](C)[C@H](CN(C)S(=O)(=O)c2ccc(OC)cc2)OCCCC[C@@H](C)O3)cc1	-3.1	-41.7	48.4	.	.	.	.
CCCC#Cc1ccc([C@H]2[C@H](CO)N3CCCCN(S(=O)(=O)Cc4ccccc4)C[C@@H]23)cc1	55.4	-34.0	97.3*	101.4*	61.0	39.3*	104.1*
COCC#Cc1ccc2c(c1)O[C@@H](CN(C)Cc1ccccc1)[C@H](C)CN([C@H](C)CO)S2(=O)=O	2.4	-70.1	108.5*	92.9	44.6	53.2*	105.5*
C[C@H](CO)N1C[C@H](C)[C@H](CN(C)C(=O)Nc2ccccc2)OCCCC[C@H](C)Oc2ccc(NS(=O)(=O)c3ccc(Cl)cc3)cc2C1=O	5.7	-56.2	124.1*	110.3*	77.8	18.7	29.4
COc1ccc2c3c(n(C)c2c1)[C@H](CO)N(Cc1ccccc1F)CC31CN(C(=O)C2CCCC2)C1	5.0	-12.4	.	.	.	.	.
C[C@@H]1CN([C@H](C)CO)C(=O)c2cccc(NC(=O)c3ccncc3)c2O[C@H]1CN(C)Cc1ccncc1	-7.9	-34.8	79.6	.	.	.	.
CC(C)C#Cc1ccc([C@@H]2[C@H]3CN(C(=O)c4ccc5c(c4)OCO5)CCCCN3[C@H]2CO)cc1	4.7	-8.3	39.5	.	.	.	.
C[C@H](CO)N1C[C@H](C)[C@@H](CN(C)Cc2ccc(C(F)(F)F)cc2)OCCCC[C@H](C)Oc2ccc(NC(=O)Nc3ccc(F)cc3)cc2C1=O	.	-10.9	?	94.6	110.0*	10.1	12.9
O=C(Nc1ccccc1F)N1CCCCN2[C@H](CO)[C@H](c3ccc(/C=C/c4ccccc4)cc3)[C@H]2C1	-76.6	-71.7	81.8	.	.	.	.
Cc1ccccc1-c1ccc2c(c1)O[C@H](CN(C)C(=O)Nc1ccccc1)[C@H](C)CN([C@H](C)CO)S2(=O)=O	0.4	-8.6	72.9	.	.	.	.
O=C(Cc1ccccc1)N[C@@H]1CC[C@H](CC(=O)N2CCCCC2)O[C@H]1CO	10.3	8.2	35.2	.	.	.	.
C[C@@H]1CN([C@@H](C)CO)C(=O)c2cccc(NS(C)(=O)=O)c2O[C@H]1CN(C)S(=O)(=O)c1ccc(F)cc1	.	19.5	-85.2	.	.	.	.
CC(C)NC(=O)Nc1ccc2c(c1)C(=O)N([C@H](C)CO)C[C@H](C)[C@@H](CN(C)S(=O)(=O)c1cn(C)cn1)OCCCC[C@@H](C)O2	-1.7	36.1	-39.4	.	.	.	.
COc1ccc(C#Cc2ccc3c(c2)O[C@H](CN(C)S(=O)(=O)c2ccccc2F)[C@H](C)CN([C@H](C)CO)S3(=O)=O)cc1	-1.1	-76.3	124.5*	108.6*	107.3*	-8.7	33.2*
CO[C@@H]1CN(C)C(=O)c2cc(NC(C)=O)ccc2OC[C@H](C)N(Cc2ccncc2)C[C@H]1C	.	-30.5	-30.1	.	.	.	.
C[C@@H]1CN([C@@H](C)CO)S(=O)(=O)c2ccc(C#Cc3ccc(F)cc3)cc2O[C@@H]1CN(C)C(=O)NC1CCCC1	-3.7	-45.2	115.4*	101.1*	87.5	-19.4	74.0*
C[C@H]1CCCCO[C@H](CN(C)Cc2ccc3c(c2)OCO3)[C@@H](C)CN([C@@H](C)CO)C(=O)c2cc(NC(=O)NC3CCCCC3)ccc2O1	-3.9	.	99.8*	107.9*	50.9	18.3	101.8*
CO[C@H]1CN(C)C(=O)c2ccc(NC(=O)Nc3cc(F)ccc3F)cc2OC[C@@H](C)N(C(=O)c2ccccn2)C[C@@H]1C	.	0.4	.	.	.	.	.
C[C@@H]1CN([C@@H](C)CO)C(=O)c2cc(C#CC3CCCCC3)cnc2O[C@@H]1CN(C)Cc1cccnc1	2.0	-18.3	.	.	.	.	.
C[C@H](CO)N1C[C@H](C)[C@H](CN(C)Cc2ccc(C(=O)Nc3ccccc3N)cc2)Oc2c(NC(=O)c3nc4ccccc4s3)cccc2C1=O	.	-92.6*	?	102.3*	105.0*	22.8	63.7*
C[C@H]1CN([C@@H](C)CO)C(=O)c2cc(NC(=O)Nc3ccc(F)cc3)ccc2O[C@H]1CN(C)Cc1ccc(C(=O)Nc2ccccc2N)cc1	3.7	-71.3	50.6	.	.	.	.
C/C=C/c1ccc([C@H]2[C@@H](CO)N(CC3CCOCC3)C23CN(S(=O)(=O)CC)C3)cc1	-2.1	-35.8	.	.	.	.	.
C[C@H](CO)N1C[C@H](C)[C@H](CN(C)C(=O)C2CCC2)Oc2cc(C3=CCCCC3)ccc2S1(=O)=O	7.1	-39.0	34.9	.	.	.	.

Bioassay records deposited in PubChem BioAssay by Broad Institute.
